From PubChem BioAssay AID1159580 (chemical genetic matrix, 2015)
Among all 5,500 compounds or so, about 2,000 (36%) were called active. About 18% were inconclusive and are not listed. No stated cut-off is given here; in the data, active means normalized growth mostly below about 0.91 (no sharp cut-off); inconclusive means no clear call, values can overlap the other calls; inactive means mostly above about 0.92. This is one part of the list.

Experiment: chemical genetic growth profiling, strain panel (AID 1159580);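 further: tested at 20 µM; growth read once vehicle control cultures reached saturation at 30 °C; 1 = growth at the plate median or of vehicle wells; lower values mean less growth of the strain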
Conditions: S. cerevisiae deletion strains, growth OD
[1] = locus YAR019C, strain CDC15, active compounds read low
[2] = locus YBL105C, strain PKC1, active compounds read low
[3] = locus YBR135W, strain CKS1, active compounds read low
[4] = locus YBR136W, strain MEC1, active compounds read low
[5] = locus YBR160W, strain CDC28, active compounds read low
[6] = locus YDL017W, strain CDC7, active compounds read low
[7] = locus YDL028C, strain MPS1, active compounds read low
[8] = locus YDL101C, strain DUN1, active compounds read low
[9] = locus YDL108W, strain KIN28, active compounds read low
[10] = locus YDL132W, strain cdc53, active compounds read low
[11] = locus YDL214C, strain PRR2, active compounds read low
[12] = locus YDR052C, strain DBF4, active compounds read low
[13] = locus YDR054C, strain cdc34, active compounds read low
[14] = locus YDR226W, strain ADK1, active compounds read low
[15] = locus YDR477W, strain SNF1, active compounds read low
[16] = locus YER123W, strain YCK3, active compounds read low
[17] = locus YER133W, strain GLC7, active compounds read low
[18] = locus YFL009W, strain cdc4, active compounds read low
[19] = locus YFL029C, strain CAK1, active compounds read low
[20] = locus YFR003C, strain YPI1, active compounds read low
[21] = locus YFR019W, strain FAB1, active compounds read low
[22] = locus YFR028C, strain CDC14, active compounds read low
[23] = locus YGR040W, strain KSS1, active compounds read low
[24] = locus YGR052W, strain FMP48, active compounds read low
[25] = locus YGR092W, strain DBF2, active compounds read low
[26] = locus YHR030C, strain SLT2, active compounds read low
[27] = locus YHR079C, strain IRE1, active compounds read low
[28] = locus YHR082C, strain KSP1, active compounds read low
[29] = locus YHR205W, strain SCH9, active compounds read low
[30] = locus YIL147C, strain SLN1, active compounds read low
[31] = locus YJL095W, strain BCK1, active compounds read low
[32] = locus YJL128C, strain PBS2, active compounds read low
[33] = locus YJL157C, strain FAR1, active compounds read low
[34] = locus YJR016C, strain ILV3, active compounds read low
[35] = locus YJR066W, strain TOR1 (second series), active compounds read low
[36] = locus YJR066W, strain TOR1, active compounds read low
[37] = locus YKL048C, strain ELM1, active compounds read low
[38] = locus YKL067W, strain YNK1, active compounds read low
[39] = locus YKL101W, strain HSL1, active compounds read low
[40] = locus YKL193C, strain SDS22, active compounds read low
[41] = locus YKL203C, strain TOR2, active compounds read low
[42] = locus YLR113W, strain HOG1, active compounds read low
[43] = locus YLR133W, strain CKI1, active compounds read low
[44] = locus YLR403W, strain SFP1, active compounds read low
[45] = locus YML070W, strain DAK1, active compounds read low
[46] = locus YMR001C, strain CDC5, active compounds read low
[47] = locus YMR205C, strain PFK2 (second series), active compounds read low
[48] = locus YMR277W, strain FCP1, active compounds read low
[49] = locus YNL006W, strain LST8, active compounds read low
[50] = locus YNL020C, strain ARK1, active compounds read low
[51] = locus YNL161W, strain CBK1, active compounds read low
[52] = locus YNL183C, strain NPR1, active compounds read low
[53] = locus YNL207W, strain RIO2, active compounds read low
[54] = locus YNL222W, strain SSU72, active compounds read low
[55] = locus YNL307C, strain MCK1 (second series), active compounds read low
[56] = locus YOL078W, strain AVO1, active compounds read low
[57] = locus YOL136C, strain PFK27, active compounds read low
[58] = locus YOR061W, strain CKA2, active compounds read low
[59] = locus YOR119C, strain RIO1, active compounds read low
[60] = locus YOR231W, strain MKK1, active compounds read low
[61] = locus YOR329C, strain SCD5, active compounds read low
[62] = locus YPL031C, strain PHO85, active compounds read low
[63] = locus YPL153C, strain RAD53, active compounds read low
[64] = locus YPL204W, strain HRR25, active compounds read low
[65] = locus YPL209C, strain IPL1, active compounds read low
[66] = locus YPL256C, strain CLN2, active compounds read low
[67] = locus YPR025C, strain CCL1, active compounds read low
[68] = locus YPR106W, strain ISR1, active compounds read low
[69] = locus YPR111W, strain DBF20, active compounds read low
[70] = strain NNK1, active compounds read low
[71] = strain TSCII, active compounds read low

Measured: normalized growth

CC(C)(C)NC(=S)N/N=C\c1ccccc1O
inactive: [1] 0.954 | [2] 0.957 | [3] 0.958 | [4] 0.958 | [5] 0.947 | [6] 0.96 | [7] 0.951 | [8] 0.964 | [9] 0.947 | [10] 0.95 | [11] 0.924 | [12] 0.97 | [13] 0.943 | [14] 0.961 | [15] 0.876 | [16] 0.848 | [17] 0.882 | [18] 0.928 | [19] 0.947 | [20] 0.955 | [21] 0.95 | [22] 0.957 | [23] 0.875 | [24] 0.954 | [25] 0.692 | [26] 0.901 | [27] 0.806 | [28] 0.931 | [29] 0.972 | [30] 0.953 | [31] 0.941 | [32] 0.949 | [33] 0.891 | [34] 0.954 | [35] 0.878 | [36] 0.789 | [37] 0.947 | [38] 0.897 | [39] 0.917 | [40] 0.951 | [41] 0.968 | [42] 0.915 | [43] 0.926 | [44] 0.867 | [45] 0.902 | [46] 0.95 | [47] 0.941 | [48] 0.93 | [49] 0.945 | [50] 0.903 | [51] 0.955 | [52] 0.955 | [53] 0.954 | [54] 0.944 | [55] 0.841 | [56] 0.955 | [57] 0.904 | [58] 0.882 | [59] 0.909 | [60] 0.828 | [61] 0.959 | [62] 0.867 | [63] 0.865 | [64] 0.837 | [65] 0.941 | [66] 0.949 | [67] 0.954 | [68] 0.968 | [69] 0.949 | [70] 0.967 | [71] 0.94

CC(NC(=S)N/N=C\c1ccccc1O)c1ccccc1 (stereo not drawn)
active: [26] 0.772
inactive: [1] 0.984 | [2] 0.982 | [3] 0.971 | [4] 0.975 | [5] 0.974 | [6] 0.974 | [7] 0.981 | [8] 0.977 | [9] 0.969 | [10] 0.973 | [11] 0.973 | [12] 0.986 | [13] 0.951 | [14] 0.97 | [15] 0.927 | [16] 0.905 | [17] 0.953 | [18] 0.972 | [19] 0.974 | [20] 0.979 | [21] 0.99 | [22] 0.982 | [23] 0.944 | [24] 1.06 | [25] 0.897 | [27] 0.951 | [28] 1.03 | [29] 1.01 | [30] 0.985 | [31] 0.87 | [32] 0.986 | [33] 0.966 | [34] 0.977 | [35] 0.944 | [36] 0.943 | [37] 0.972 | [38] 0.992 | [39] 0.978 | [40] 0.976 | [41] 0.98 | [42] 0.966 | [43] 0.97 | [44] 0.939 | [45] 0.964 | [46] 0.979 | [47] 0.977 | [48] 0.971 | [49] 0.991 | [50] 0.964 | [51] 0.984 | [52] 0.896 | [53] 0.976 | [54] 0.974 | [55] 0.933 | [56] 0.978 | [57] 0.984 | [58] 0.959 | [59] 1.04 | [60] 0.981 | [61] 0.983 | [62] 0.927 | [63] 0.929 | [64] 0.922 | [65] 0.979 | [66] 0.944 | [67] 0.979 | [68] 0.992 | [69] 0.983 | [70] 0.992 | [71] 0.978

COc1ccccc1NC(=S)N/N=C\c1ccccc1O
inactive: [1] 0.962 | [2] 0.968 | [3] 0.967 | [4] 0.965 | [5] 0.967 | [6] 0.967 | [7] 0.96 | [8] 0.978 | [9] 0.954 | [10] 0.965 | [11] 0.941 | [12] 0.973 | [13] 0.957 | [14] 0.959 | [15] 0.938 | [16] 0.928 | [17] 0.942 | [18] 0.965 | [19] 0.953 | [20] 0.97 | [21] 0.976 | [22] 0.966 | [23] 0.939 | [24] 1.02 | [25] 0.891 | [26] 0.903 | [27] 0.956 | [28] 0.964 | [29] 0.98 | [30] 0.961 | [31] 0.978 | [32] 0.957 | [33] 0.951 | [34] 0.979 | [35] 0.903 | [36] 0.942 | [37] 0.962 | [38] 0.955 | [39] 0.948 | [40] 0.964 | [41] 0.971 | [42] 0.955 | [43] 0.942 | [44] 0.916 | [45] 0.973 | [46] 0.958 | [47] 0.959 | [48] 0.966 | [49] 0.97 | [50] 0.955 | [51] 0.967 | [52] 0.975 | [53] 0.97 | [54] 0.967 | [55] 0.949 | [56] 0.968 | [57] 0.967 | [58] 0.931 | [59] 0.941 | [60] 0.967 | [61] 0.969 | [62] 0.93 | [63] 0.937 | [64] 0.941 | [65] 0.967 | [66] 0.929 | [67] 0.968 | [68] 0.969 | [69] 0.978 | [70] 0.986 | [71] 0.969
